Experimental data from PubChem BioAssay (NCI).
The panel holds about 83,000 compounds, 20% with a hit somewhere; the sample as a whole holds those more often.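 Activity criterion: percent growth below 10, measured after cells in 96-well plates were exposed to a single compound concentration for 48 hours.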 A number with no mark means an inactive call. Active and inactive are the calls of the source.

Columns and labels:
Assay in all cases: NCI-60 one-dose screen, 48 h (100 = growth as untreated, 0 = no growth, -100 = all killed)
Conditions in all cases: 10 µM unless noted
[1] = system: SK-MEL-2 melanoma
[2] = system: EKVX NSCLC
[3] = system: SN12C renal
[4] = system: UO-31 renal
[5] = system: TK-10 renal
[6] = system: ACHN renal
[7] = system: CAKI-1 renal
[8] = system: A498 renal
[9] = system: CCRF-CEM leukemia
[10] = system: MOLT-4 leukemia

Compound | growth [1] | growth [2] | growth [3] | growth [4] | growth [5] | growth [6] | growth [7] | growth [8] | growth [9] | growth [10]
O=C(Nc1ccccc1O)c1ccc(CNC(=O)c2sccc2Nc2ccnc(C(F)(F)F)c2)cc1 | 0.0247% (active) | 59.2% | 57.8% | 27.2% | 4.53% (active) | 49.3% | 35.2% | 6.31% (active) | 10.8% | 12.1%
COc1ccc(OC)c(Nc2nnc(-c3ccc(O)c(OC)c3)o2)c1 | 96.3% | 82.5% | 34% | 20.3% | 14.8% | 37.9% | 30.4% | 6.18% (active) | 88.6% | 60.8%
O=C(Nc1cccc2ccccc12)NC1CC1 | 121% | 109% | 106% | 88% | 117% | 101% | 96.5% | 112% | 97.5% | 92.6%
COCCNC(=O)Nc1ccc2nc(-c3cccs3)c(-c3cccs3)nc2c1 | 101% | 87.9% | 94.7% | 74.4% | 104% | 89.3% | 89.8% | 33.7% | 96.8% | 85.9%
Cc1nc2sc(C(=O)Nc3ccc(Br)cc3)c(N)c2cc1C(O)c1ccccc1 (stereo not given) | 81.5% | 55.3% | 68% | 62.1% | 85.4% | 72.4% | 65% | 51.9% | 43.4% | 26.2%
COc1ccc(/C=C/C(=O)c2cccc(OCCCCOc3cccc(C(=O)/C=C/c4ccc(OC)c(OC)c4)c3)c2)cc1OC | 81.2% | 55% | 79.9% | 62% | 114% | 77.8% | 74.2% | 79.9% | 62.7% | 62.8%
COc1ccc(-c2ccc(-c3ccc(C(=N)N)cc3)s2)cc1Cl | 101% | 68.3% | -69.1% (active) | -47.6% (active) | 111% | -98.7% (active) | -88.2% (active) | 90.3% | -41.3% (active) | -50.1% (active)
[O-]/[N+](=C\c1ccc(-n2cc(Cc3ccccc3Cc3cn(-c4ccc(/C=[N+](/[O-])c5ccccc5)cc4)nn3)nn2)cc1)c1ccccc1 | 111% | 96.8% | 101% | 93.3% | 121% | 103% | 98.8% | 83.3% | 103% | 89.5%
O=C(/C=C/c1cccs1)Nc1ncc(Cc2ccccc2F)s1 | 46.5% | 26.1% | 41.3% | 36.2% | 49.6% | 31.5% | 23% | 4.45% (active) | 14.4% | 26%
NC(=O)c1ccc(-c2c3ccccc3cc3c2ccc2ccccc23)cc1 | 43.7% | 67.7% | 72.9% | 57.5% | 70.2% | 57.2% | 61.7% | 70% | 37.8% | 40.5%
COc1ccc(OC)c(-c2nc(SCC(=O)c3ccc(C#N)cc3)[nH]c(=O)c2C#N)c1 | 104% | 105% | 107% | 76.9% | 103% | 97.7% | 96.8% | 106% | 106% | 103%
c1csc(-c2ccc(CNc3c4ccccc4nc4ccccc34)cc2)c1 | 80.8% | 59% | 63.2% | 27.9% | 65.1% | 58.6% | 35.5% | -2.45% (active) | 2.57% (active) | 1.96% (active)
Cc1cccc(/C=C2\CN(C(=O)OC(C)(C)C)C/C(=C\c3cccc(C)c3)C2=O)c1 | 95.3% | 93.4% | 95.4% | 69% | 96.1% | 84% | 73.5% | 93.9% | 8.66% (active) | 51.8%
CCCNc1nc2ccccc2c2c1S(=O)(=O)c1ccc(Cl)cc1C2=O | 8.94% (active) | 25.8% | -1.38% (active) | 10.9% | 17.3% | 10.7% | 18.2% | 31.1% | -5.94% (active) | 4.02% (active)
CC(C)(Sc1cc(C(C)(C)C)c(O)c(C(C)(C)C)c1)Sc1cc(C(C)(C)C)c(OC(=O)CCCC(=O)O)c(C(C)(C)C)c1 | 76% | 53.5% | 41.4% | 38% | 74.2% | 47% | 59% | 60.2% | 43.5% | 36.9%
COC1=CC(c2ccc[nH]2)=N/C1=C\c1[nH]c(C)c(CC(=O)OCc2ccccc2)c1CCC(=O)OCc1ccccc1 | -61.3% (active) | 4% (active) | -15.6% (active) | -89.3% (active) | -21.5% (active) | -30.6% (active) | -15.9% (active) | -54.1% (active) | -0.154% (active) | -10.6% (active)
O=c1[nH]c(-c2ccccc2)nc2sc3cc(O)ccc3c12 | 103% | 66.4% | 89.1% | 55.9% | 99.9% | 76.2% | 68.9% | 79.3% | 73.1% | 66.9%
O=C(CSc1nnc(-c2cnccn2)n1-c1ccccc1)c1ccc(Cl)cc1 | 96.4% | 103% | 87.5% | 94.2% | 99.2% | 99.8% | 102% | 93.1% | 92.1% | 93.4%
N#Cc1c(-c2ccccc2)cc(-c2ccc(Nc3nc(Nc4ccc(Cl)cc4)nc(Nc4ccc(Cl)cc4)n3)cc2)nc1N | 34% | 9.99% (active) | 50.2% | -82.4% (active) | -60.1% (active) | -32.5% (active) | 20.1% | 81.8% | 4.06% (active) | 4.72% (active)
COc1cc2nc3cc([N+](=O)[O-])ccc3c(NCCNCC(C)O)c2cc1OC (stereo not given) | -29.6% (active) | 9.5% (active) | -16.2% (active) | 28.6% | 14.3% | 2.74% (active) | 18.6% | -34% (active) | -6.35% (active) | -0.334% (active)
COc1ccc(\C=N/N=C(N)/C(N)=N\N=C/c2ccc(OC)cc2)cc1 | 95.5% | 95.6% | 111% | 89.1% | 101% | 100% | 89.8% | 96.3% | -48.3% (active) | 109%
C=C(CBr)[C@@H]1CC[C@]2(C(=O)O)CC[C@]3(C)[C@H](CC[C@@H]4[C@@]5(C)CCC(=O)C(C)(C)[C@@H]5CC[C@]43C)[C@@H]12 | 79.7% | 86.5% | 72.5% | 56.2% | 112% | 81.4% | 82% | 110% | 50.3% | 54.4%
Cc1ccc(CNc2ccc3nc(CCC4CCCCC4)[nH]c3c2)cc1 | 58.8% | 53.4% | 45.7% | 23.8% | 54.8% | 47.8% | 35.8% | 57.5% | 39.9% | 19.5%
CC(C)(Sc1cc(C(C)(C)C)c(OC(=O)CCCC(=O)O)c(C(C)(C)C)c1)Sc1cc(C(C)(C)C)c(OC(=O)CCCC(=O)O)c(C(C)(C)C)c1 | 55.2% | 47.2% | 19.6% | 37.9% | 58.6% | 26.9% | 52.8% | 66.5% | 37.8% | 26.6%
NC(N)=NCCCCCNc1noc(Cc2c[nH]c3cc(Br)ccc23)n1 | 87.7% | 69.6% | 44.7% | 80.2% | 75.4% | 92.6% | 82.4% | 94% | 97.8% | 60.2%
O=C1NC(=C(Cl)Cl)/C(=N\S(=O)(=O)NCc2ccccc2)N1 | 103% | 118% | 90.7% | 94.1% | 107% | 110% | 101% | 104% | 75% | 85.5%
Fc1cc2c(cc1Cl)N(c1ncnc3ccc(-c4ccc5n[nH]nc5c4)cc13)CC2 | 89% | 52.8% | 64.9% | 44.3% | 46% | 50.1% | 49.3% | -2.78% (active) | 92.9% | 90.5%
